The source made the active and inactive calls. Rule for the calls: active = hit-call score of the fitted dose curve at least 0.9, where 1 is the maximum; inactive = score below 0.9.
Experiment: ATG_TA_CIS: Attagene CIS-FACTORIAL HepG2 Assay for human TA Basal Promoter (AID 2282964)
Details: HepG2 Attagene CIS-factorial TA basal promoter reporter; actives raise or lower the signal
Protocol: ATG_CIS is a cell-based, multiplexed-readout assay that uses HepG2, a human liver cell line, with measurements taken at 24 hours after chemical dosing in a 24-well plate.ATG_TA_CIS is one of 52 assay component(s) measured or calculated from the ATG_CIS assay. It is designed to make measurements of mRNA induction, a form of inducible reporter, as detected with fluorescence intensity signals by Reverse transcription polymerase chain reaction (RT-PCR) and Capillary electrophoresis technology.Data from the assay component ATG_TA_CIS was analyzed into 1 assay endpoint. This assay endpoint, ATG_TA_CIS, was analyzed with bidirectional fitting relative to DMSO as the negative control and baseline of activity. Using a type of inducible reporter, measures of mRNA for gain or loss-of-signal activity can be used to understand the background control at the transcription factor-level as they relate to the gene . Furthermore, this assay endpoint can be referred to as a secondary readout, because this assay has produced multiple assay endpoints where this one serves a background control function. To generalize the intended target to other relatable targets, this assay endpoint is annotated to the background measurement intended target family, where the subfamily is internal marker.
Human liver HepG2 cells are transiently transfected with multiple reporter transcription units (MRTUs) in 6-well plates using FuGene 6 reagent (Roche; 3 ml FuGene/1 mg DNA). The MRTU constructs are regulated by a cis-regulating element (promoter). […] A major difference between the CIS and TRANS system is that in CIS activities of endogenous TFs are measured, whereas the TRANS assay evaluates changes in activities of exogenous, chimeric NR-Gal4 proteins. […] At the end of 24 hour incubation, total RNA was isolated using TriZol reagent (Invitrogen). The isolated RNA is then reverse-transcribed using oligo(dT) primer and Mo-MLV reverse transcriptase (Invitrogen) with DNAse I (Ambion) treatment for 30 min. The one-tenth of the produced cDNA was amplified by PCR using Taq DNA polymerase (Invitrogen) and two reporter sequence-specific primers. The PCR products were fluorescently labeled by primer extension with 6-arboxyfluorescein (6-FAM) 5'-labeled reporter sequence-specific primer (2 min at 95 C, 20 s at 68 C and 10 min at 72 C) and these products were digested with 5U of HpaI (New England Biolabs) for 2h at 37 C. The fragments were purified using Qiaquick PCR columns (Qiagen), analyzed on an ABI 3130xL genetic analyzer (Applied Biosystems) with peak positions identified by using a set of X-rhodamine (ROX)-labeled MapMarker1000 molecular weight standards (BioVentures). The raw capillary electrophoresis data was processed using Attagraph software (Attagene).

Compound	outcome	AC50
O=C(O)CCCCC1CCSS1 (stereo not given)	inactive	–
CCOC(=O)c1ccccc1OC	inactive	–
O=C(O)c1ccc([N+](=O)[O-])cc1	inactive	–
O=C(O)c1snc(Cl)c1Cl	inactive	–
C=C(C)[C@@H]1CC[C@@H](C)C[C@@H]1O	inactive	–
NCCCN1CCOCC1	inactive	–
Nc1ccc(F)c([N+](=O)[O-])c1	inactive	–
CC(C)Oc1ccccc1O	inactive	–
CCCCNC(=O)NS(=O)(=O)c1ccc(N)cc1	inactive	–
COc1ccnc(CS(=O)c2nc3cc(OC(F)F)ccc3[nH]2)c1OC (stereo not given)	inactive	–
C[C@]12CC[C@H]3[C@@H](CCC4=CC(=O)CC[C@@]43C)[C@@H]1CC[C@@H]2C(=O)CO	–	61 µM (active)
COc1ccc(O)cc1	inactive	–
CCCCCCCCCCCCSC	inactive	–
O=C(O)c1cccc(C(F)(F)F)c1	inactive	–
CC(C#N)(CCC(=O)O)N=NC(C)(C#N)CCC(=O)O (stereo not given)	inactive	–
CC(=O)C(=O)O	inactive	–
C=CC(C)(O)CCC=C(C)CCC=C(C)C (stereo not given)	–	146 µM (active)
COc1nc(C)nc(N)n1	inactive	–
O=c1cc(-c2ccccc2)oc2cc(O)cc(O)c12	inactive	–
CCCCCCCCC	inactive	–

Compound	outcome	AC50
OC1C(O)C(O)C(O)C(O)C1O (stereo not given)	inactive	–
CC1(C)OC[C@@H]2O[C@@]3(C(=O)O)OC(C)(C)O[C@H]3[C@@H]2O1	inactive	–
Fc1c(F)c(F)c(Br)c(F)c1F	inactive	–
CC(C)=CCC[C@](C)(O)[C@@H]1CC=C(C)CC1	inactive	–
O=[N+]([O-])c1ccc(C=Cc2ccc([N+](=O)[O-])cc2S(=O)(=O)O)c(S(=O)(=O)O)c1	inactive	–
CC(C)CCCCCCCOC(=O)c1ccc(C(=O)OCCCCCCCC(C)C)c(C(=O)OCCCCCCCC(C)C)c1	inactive	–
CCCCCCCCCCCCCCCC(=O)O	inactive	–
CC(C)c1ccc(C(C)C)cc1	inactive	–
CCCC1CCC(=O)O1 (stereo not given)	inactive	–
CCCCO	inactive	–
CCCCCCCCCCCCCOS(=O)(=O)O	inactive	–
C=CC(=O)OCCn1c(=O)n(CCOC(=O)C=C)c(=O)n(CCOC(=O)C=C)c1=O	inactive	–
CCc1c(C)cc(N)c(CC)c1N	inactive	–
CC(CC(C)(C)C)CC(C)(C)CC(C)(C)C (stereo not given)	inactive	–
CCCC/C=C\CCCCCCCCCC=O	inactive	–
CC[C@]12CCCN3CCc4c(n(c5ccccc45)[C@@](O)(C(=O)OC)C1)[C@@H]32	inactive	–
O=C(O)CCSCCC(=O)O	inactive	–
N#Cc1nc(Cl)c(Cl)c(Cl)c1Cl	inactive	–
CCCCCC(=O)OCCc1ccccc1	inactive	–
COc1cccc(OC)c1	inactive	–
